# Compound activity: PubChem, several laboratories
# Yp Topo-I inh: blocks Yersinia pestis topoisomerase I activity. Y. pestis Topo-I cleavage product accumulation, plate reader. actives 0.064% (n = 360,000). AID 504884. activity, % at 10 µM; in the data active means activity above about 50%, passing the limit was not always enough
# TcdB GH inh: inhibitors of Clostridioides difficile toxin B glycohydrolase; TcdB glycohydrolase enzymatic assay, plate reader; actives 0.24% (n = 350,000); inhibition, % at 9.99 µM; P18177; AID 652162; in the data active means inhibition above about 10%
# DUSP3 inh: inhibitors of human VHR1 phosphatase (DUSP3); AID 1654; inhibition, % at 13.3 µM; recombinant VHR phosphatase, pNPP absorbance; actives 0.52% (n = 290,000); in the data active means inhibition above about 50%
# Target sequence (P51452 whole entry, looked up): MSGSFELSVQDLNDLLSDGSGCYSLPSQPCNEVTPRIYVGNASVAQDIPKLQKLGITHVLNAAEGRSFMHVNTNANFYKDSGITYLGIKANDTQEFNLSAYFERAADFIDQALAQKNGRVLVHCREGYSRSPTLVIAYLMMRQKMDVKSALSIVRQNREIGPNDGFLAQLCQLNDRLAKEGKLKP
# MazF activator: activators of E. coli MazEF toxin-antitoxin RNase. activation, % at 20 µM. AID 504720. FAM/BHQ RNA-DNA oligo cleavage fluorescence, 5 h. P0AE70. actives 0.32% (n = 350,000); in the data active means activation above about 50%
# Target sequence (P0AE70 whole entry, looked up): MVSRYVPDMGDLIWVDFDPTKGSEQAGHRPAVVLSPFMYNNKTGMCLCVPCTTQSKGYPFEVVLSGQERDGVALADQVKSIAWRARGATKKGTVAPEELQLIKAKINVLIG
# BioA inh-1: inhibitors of Mycobacterium tuberculosis BioA enzyme | purified M. tuberculosis BioA enzyme, plate reader | inhibition, % at 9.99 µM | actives 0.096% (n = 360,000) | AID 602481; in the data active means inhibition above about 40%
# FadD28 FP inh: inhibitors of Mycobacterium tuberculosis FadD28 bisubstrate binding; FadD28 bisubstrate probe binding, fluorescence polarization; inhibition, % at 12.5 µM; actives 0.22% (n = 360,000); AID 588549; in the data active means inhibition above about 8.5%, passing the limit was not always enough
# BioA inh-2: Mtb BioA enzyme inhibition; shares compounds with BioA inh-1; 310 tested, under 10 active; purified BioA enzyme, plate reader, dose response; max activity, %;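 further: top concentration of the dilution series was 10 µM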
# HepG2 cytotox: cytotoxicity in HepG2 cells | shares compounds with BioA inh-1 | plate reader | max activity, % | 310 tested, under 10 active
# NIH3T3 tox 5: cytotoxicity in NIH3T3 cells; AID 651900; plate reader; shares compounds with BioA inh-1; activity change, negative = cytotoxicity, % at 26 µM; 310 tested, under 10 active
# Active calls of the source: *; i = inactive; x = no result shown. Most compounds without a hit are left out; they make up all but 1% or so of the library. Unless noted, how the calls were made is not given here.
SMILES,Yp Topo-I inh,TcdB GH inh,DUSP3 inh,MazF activator,BioA inh-1,FadD28 FP inh,BioA inh-2,HepG2 cytotox,NIH3T3 tox 5
CCC(CO)[n+]1c(C)cc(/C=C2\Sc3ccccc3N2Cc2ccccc2)cc1C (stereo not given),16,22*,13,22,53*,-3,-6,14,-9
O=C(c1ccc([N+](=O)[O-])cc1)N(c1ccccn1)c1ccccn1,11,0,9,5,x,-5,x,x,x
CC1C(=O)CC(c2ccc([N+](=O)[O-])cc2)NC1c1ccc([N+](=O)[O-])cc1 (stereo not given),5,2,33,16,0,-1,x,x,x
O=C(Nc1ccc(F)c(F)c1)C1CCN(S(=O)(=O)c2cccs2)CC1,-1,0,x,2,58*,-1,-9,14,-5
Cc1ccc(-c2ccc3c(c2)O[C@H](CN(C)Cc2ccncc2)[C@H](C)CN([C@H](C)CO)S3(=O)=O)cc1,x,0,x,x,1,x,x,x,x
COCC(=O)N1C[C@H](C)[C@@H](OC)CN(C)C(=O)c2cc(NC(=O)Nc3cccc(F)c3)ccc2OC[C@H]1C,x,-1,x,x,0,x,x,x,x
COc1ccc(-c2n[nH]c3c2CN(C(=O)c2ccc(OC)c(OC)c2)CC3)cc1,15,1,78,5,86*,-2,-8,29,7
CC(=O)c1ccc(N2CCN(C(=O)Cc3ccccc3)CC2)c(F)c1,6,1,x,-5,55*,-2,-5,20,2
CCS(=O)(=O)N[C@H]1C=C[C@@H](CC(=O)NCc2ccc(Cl)cc2)O[C@H]1CO,x,1,x,x,3,x,x,x,x
CCCNC(=O)C[C@@H]1CC[C@H]2[C@@H](COC[C@H](O)CN2Cc2ccc(Cl)c(Cl)c2)O1,x,1,x,x,3,x,x,x,x
C[C@H]1CN([C@@H](C)CO)C(=O)Cc2cc(NC(=O)Nc3ccc(F)cc3)ccc2O[C@H]1CN(C)Cc1ccc(C(=O)Nc2ccccc2N)cc1,x,-2,x,x,x,x,x,x,x
CC(=O)c1c(C)[nH]c(C(=O)Nc2cccnc2)c1C,1,x,14,-5,58*,-2,-5,-11,3
CC1CCCCN1C(=O)c1ccc(C(=O)N2CCCCC2C)cc1 (stereo not given),-4,x,14,-4,-1,-1,x,x,x
CC(Oc1cc2oc(=O)c3c(c2cc1Cl)CCC3)C(=O)NCc1cccnc1 (stereo not given),15,-2,11,10,47*,0,-8,-20,-5
COC(=O)c1c(C(=O)OC)c(-c2cccc(F)c2)n2c1CS(=O)C2 (stereo not given),3,-1,20,5,98*,-2,-6,-11,8
O=C(c1ccccn1)N1CC(=O)N2[C@H](CO)[C@@H](c3ccc(C#Cc4ccccc4)cc3)[C@@H]2C1,x,1,x,x,x,x,x,x,x
C[C@@H]1CN([C@H](C)CO)C(=O)c2cc(C#Cc3cccnc3)cnc2O[C@H]1CN(C)S(C)(=O)=O,x,1,x,x,84*,x,-2,i,-2
CO[C@@H]1[C@@H](OC(N)=O)[C@@H](O)[C@H](Oc2ccc3c(O)c(NC(=O)c4ccc(O)c(CC=C(C)C)c4)c(=O)oc3c2C)OC1(C)C,0,-1,x,x,1,-1,x,x,x
CCc1nn(CCCC(=O)N(C)Cc2ccccc2)c(=O)c2cc3occc3n12,18,2,6,4,50*,0,-10,-20,-13
CC(=O)c1ccc(N2CCN(C(=O)Cc3cccs3)CC2)cc1,-14,x,14,8,49*,-5,-6,15,0
CC(=O)c1ccc(C(=O)N2CCCC(CCC(=O)N(C)CCc3ccccn3)C2)s1 (stereo not given),2,-2,4,11,66*,1,3,-15,-10
CC(=O)c1ccc(N2CCN(C(=O)c3ccc(Br)cc3)CC2)c(F)c1,23,x,-21,1,93*,-3,-6,-11,2
CC1CCCN(c2ccc(C(=O)Nc3cccnc3)cc2[N+](=O)[O-])C1 (stereo not given),7,6,52*,10,54*,-3,-7,5,-9
COc1ccc(C2NC(=O)c3ccccc3O2)cc1OC (stereo not given),5,x,0,7,0,-2,x,x,x
